Source: PubChem BioAssay (Tox21)
Where “and” joins values, the source holds several entries; their conditions need not be identical. Equal values may be shown once. Inconclusive results are not listed. Calls of active or inactive are those of the source. Unless noted, calls come from the whole dose curve; as a rule, active = well fitted curve in the direction sought with a large enough effect in the repeat runs; inconclusive = weak or mixed curves; inactive = no such curve, though single readings can be large; an effect the other way counts as inactive or inconclusive.

Legend:
[1] = qHTS assay for small molecule agonists of the p53 signaling pathway (AID 651631; calls by dose curve; note: nearly all actives have a fitted effect of over 15% in size; note: potency is the fitted concentration of half-maximal effect)
Procedure, shortened: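 We treat p53RE-bla HCT-116 cells with compounds for 16 h at 37 °C, add LiveBLAzer B/G FRET substrate for 2 h at room temperature, and measure fluorescence intensity.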

[2] = qHTS assay for small molecules that induce genotoxicity in human embryonic kidney cells expressing luciferase-tagged ATAD5 (AID 651632); note: nearly all actives have a fitted effect of over 15% in size; note: potency is the fitted concentration of half-maximal effect
Procedure, shortened: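 A rise in luciferase signal from ATAD5-tagged HEK293T cells marks genetic stress. Cells were exposed to compounds for 16 hr at 37C, 5% CO2, then luciferase was quantified after a 30 min room-temperature incubation with Amplite.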

[3] = qHTS assay for small molecule agonists of the p53 signaling pathway - cell viability (AID 651633; calls by dose curve; note: nearly all actives have a fitted effect of over 30% in size; note: potency is the fitted concentration of half-maximal effect)
Procedure, shortened: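 p53RE-bla cells, seeded at 4,000 per well and rested 5 h at 37 C/5% CO2, received compounds in DMSO for 16 h at 37 C. CellTiter-Glo was then added, and luminescence was read after 30 min at room temperature to gauge cytotoxicity.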

[4] = qHTS assay for small molecules that induce genotoxicity in human embryonic kidney cells expressing luciferase-tagged ATAD5 - cell viability (AID 651634; calls by dose curve; note: nearly all actives have a fitted effect of over 25% in size; note: potency is the fitted concentration of half-maximal effect)
Procedure, shortened: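 Cytotoxicity counter-readout: after 15.5 hr compound treatment at 37C, live-cell protease activity in ATAD5-luciferase HEK293T cells measured by CellTiter-Fluor fluorescence, 30 min development at 37C.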

[5] = qHTS assay for small molecule disruptors of the mitochondrial membrane potential - cell viability (AID 720634; calls by dose curve; note: nearly all actives have a fitted effect of over 20% in size; note: potency is the fitted concentration of half-maximal effect)
Procedure, shortened: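 Cytotoxicity was quantified from ATP content by CellTiter-Glo luminescence in the same wells as the MMP dye read-out. HepG2 (2,000 cells/well) were plated overnight and exposed to compounds for 1 hr at 37 C.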

[6] = qHTS assay to test for compound auto fluorescence at 590 nm (red) in HepG2 cells (AID 720674)
Procedure, shortened: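 Intrinsic compound fluorescence in the red window (Ex/Em 540/590 nm) is measured in attached HepG2 cells exposed for 1 hr, DMSO vehicle as baseline, benchmarked to Rose Bengal sodium.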

[7] = qHTS assay to test for compound auto fluorescence at 535 nm (green) in HepG2 cells (AID 720675)
[8] = qHTS assay to test for compound auto fluorescence at 460 nm (blue) in HEK293 cells (AID 720678)
Procedure, shortened: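 HEK293 cells (2,000/well, medium with 10% dialyzed FBS) attached 4-5 hr, then exposed to compound overnight at 37C, 5% CO2. Blue fluorescence read at 405/460 nm, with triamterene as reference fluorophore.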

[9] = qHTS assay to test for compound auto fluorescence at 535 nm (green) in HEK293 cells (AID 720680)
[10] = qHTS assay to test for compound auto fluorescence at 460 nm (blue) in HEK293 cell free culture (AID 720681)
Procedure, shortened: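 Test compounds were pinned into cell-free culture medium (DMEM with 10% FBS) and fluorescence was read directly at Ex/Em 405/460 nm. Signals were expressed as fluorescence equivalents of triamterene, with DMSO vehicle as control.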

[11] = qHTS assay to test for compound auto fluorescence at 590 nm (red) in HEK293 cell free culture (AID 720683)
Procedure, shortened: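 Tox21 10K library compounds were pinned into cell-free DMEM with 10% FBS and fluorescence was read at excitation 540 nm. Activity is expressed as Rose Bengal sodium equivalency.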

[12] = qHTS assay to test for compound auto fluorescence at 590 nm (red) in HepG2 cell free culture (AID 720684)
Procedure, shortened: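 Readout: intrinsic compound fluorescence at 590 nm emission after 540 nm excitation, scaled to Rose Bengal sodium. Matrix was cell-free MEM with 10% FBS; DMSO vehicle wells served as control.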

[13] = qHTS assay to test for compound auto fluorescence at 460 nm (blue) in HepG2 cell free culture (AID 720685)
Procedure, shortened: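 Cell-free plates of MEM plus 10% FBS received 23 nL compound or DMSO vehicle; blue-channel (405/460 nm) intensity scored against triamterene as reference fluorophore.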

[14] = qHTS assay to test for compound auto fluorescence at 535 nm (green) in HepG2 cell free culture (AID 720686)
[15] = qHTS assay to test for compound auto fluorescence at 460 nm (blue) in HepG2 cells (AID 720687)
Procedure, shortened: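 Cells (2,000/well in MEM with 10% FBS) attached overnight at 37 C, then were exposed to compound or DMSO for 1 hr at 37 C, 5% CO2. Fluorescence read at Ex/Em 405/460 nm, expressed as triamterene-equivalent signal.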

[16] = qHTS assay for small molecule disruptors of the mitochondrial membrane potential (AID 720635); note: potency is the fitted concentration of half-maximal effect
Procedure, shortened: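 HepG2 cells (2,000/well) attached overnight at 37C, then took compound for 1 hr at 37C, 5% CO2. Mito-MPS dye was added for 30 min; fluorescence was read at 490/535 nm (monomers) and 540/590 nm (aggregates).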

[17] = qHTS assay to test for compound auto fluorescence at 590 nm (red) in HEK293 cells (AID 720679)
Procedure, shortened: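 HEK293 cells (2,000/well, 10% dialyzed FBS) attached 4-5 hr, then dosed with compound or DMSO and incubated overnight at 37C, 5% CO2. Red fluorescence read at 540/590 nm, Rose Bengal sodium as reference fluorophore.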

[18] = qHTS assay to test for compound auto fluorescence at 535 nm (green) in HEK293 cell free culture (AID 720682)
Procedure, shortened: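 Green-channel intensity (Ex/Em 485/535 nm) was recorded from compound-treated wells containing only DMEM with 10% FBS. Fluorescein provided the equivalency standard.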

[19] = target: Glucocorticoid receptor (Homo sapiens) (UniProt P04150); assay: qHTS assay to identify small molecule agonists of the glucocorticoid receptor (GR) signaling pathway (AID 720691; active = well fitted activation curve with a large enough effect in the signal ratio in the repeat runs, not every such curve was filed as active; the % refers to the signal ratio); conditions: GR-bla HeLa, beta-lactamase reporter ratio, 18 h; activation: at 62.4 µM (top of the series)
Glucocorticoid receptor (Homo sapiens), sequence (P04150 whole entry, looked up): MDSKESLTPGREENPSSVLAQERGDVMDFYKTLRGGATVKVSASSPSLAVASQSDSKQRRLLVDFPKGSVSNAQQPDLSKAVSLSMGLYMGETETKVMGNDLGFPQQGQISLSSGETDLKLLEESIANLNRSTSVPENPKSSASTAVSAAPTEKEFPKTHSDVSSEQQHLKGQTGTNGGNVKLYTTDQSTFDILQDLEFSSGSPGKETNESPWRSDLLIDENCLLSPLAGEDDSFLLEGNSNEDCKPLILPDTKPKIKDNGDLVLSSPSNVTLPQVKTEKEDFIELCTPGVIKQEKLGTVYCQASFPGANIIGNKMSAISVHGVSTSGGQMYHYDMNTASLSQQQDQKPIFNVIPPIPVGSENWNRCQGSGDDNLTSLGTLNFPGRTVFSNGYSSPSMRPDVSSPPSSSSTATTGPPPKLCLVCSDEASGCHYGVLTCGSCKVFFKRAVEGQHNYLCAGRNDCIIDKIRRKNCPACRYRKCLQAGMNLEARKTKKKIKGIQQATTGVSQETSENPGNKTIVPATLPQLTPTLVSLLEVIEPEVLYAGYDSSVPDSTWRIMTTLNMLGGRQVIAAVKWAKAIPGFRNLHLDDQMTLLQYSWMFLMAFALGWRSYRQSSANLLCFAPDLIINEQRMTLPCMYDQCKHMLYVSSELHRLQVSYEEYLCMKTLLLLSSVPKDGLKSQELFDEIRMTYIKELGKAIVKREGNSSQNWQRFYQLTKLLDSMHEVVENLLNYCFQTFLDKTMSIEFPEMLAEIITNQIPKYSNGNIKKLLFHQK
Procedure, shortened: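 Agonist-mode qHTS in HeLa cells stably expressing a glucocorticoid-response-element beta-lactamase reporter. Fluorescence intensity read with FRET substrate (2 h, room temperature) after 18 h compound treatment at 37 C.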

[20] = target: Glucocorticoid receptor (Homo sapiens) (UniProt P04150); assay: qHTS assay to identify small molecule antagonists of the glucocorticoid receptor (GR) signaling pathway (AID 720692; active = well fitted inhibition curve with a large enough effect in the signal ratio in the repeat runs, not every such curve was filed as active; the % refers to the signal ratio)
Procedure, shortened: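 Inhibition of dexamethasone-driven (5 nM final) beta-lactamase expression was measured in GRE-reporter HeLa cells over 18 h at 37C. Fluorescence was read after 2 h with the B/G FRET substrate at room temperature.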
% is set by controls: 0 for no effect and ±100 for the full control effect.

CCCCC(CC)COC(=O)OOC(C)(C)C (stereo unspecified)
inactive: Potency [1] | Potency [2] | Potency [3] | Potency [4] | Potency [5] | outcome [6] | Potency [7] | Potency [8] | outcome [9] | Potency [10] | outcome [11] | outcome [12] | Potency [13] | Potency [14] | Potency [15]

Nc1nc(N)nc(Cl)n1
inactive: Potency [1] | Potency [2] | Potency [3] | Potency [4] | Potency [5] | Potency [16] | outcome [6] | Potency [7] | Potency [8] | outcome [17] | outcome [9] | Potency [10] | outcome [18] | outcome [11] | outcome [12] | Potency [13] | Potency [14] | Potency [15] | Potency [19] | Potency [20]

CCOP(=O)(OCC)Oc1cc(C)nc(C(C)C)n1
inactive: Potency [1] | Potency [2] | Potency [3] | Potency [4] | Potency [5] | Potency [16] | Potency [7] | Potency [8] | outcome [17] | outcome [9] | Potency [10] | outcome [18] | outcome [11] | outcome [12] | Potency [13] | Potency [14] | Potency [15] | Potency [19]

ClC1=C(Cl)[C@]2(Cl)[C@@H]3[C@H]4C[C@H]([C@@H]5O[C@H]45)[C@@H]3[C@@]1(Cl)C2(Cl)Cl
active: Potency [16] 16.8 µM and 19.3 µM
inactive: Potency [1] | Potency [2] | Potency [3] | Potency [4] | Potency [5] | outcome [6] | Potency [7] | Potency [8] | outcome [17] | outcome [9] | Potency [10] | outcome [18] | outcome [11] | outcome [12] | Potency [13] | Potency [14] | Potency [15] | Potency [19] | Potency [20]

O=[N+]([O-])c1ccc(Cl)c(Cl)c1Cl
inactive: Potency [1] | Potency [2] | Potency [3] | Potency [4] | Potency [5] | outcome [6] | Potency [7] | Potency [8] | outcome [17] | outcome [9] | Potency [10] | outcome [11] | outcome [12] | Potency [13] | Potency [15]

CC(O)C(=O)[O][Hg][c]1ccccc1 (stereo unspecified)
inactive: outcome [6] | Potency [7] | Potency [8] | outcome [17] | outcome [9] | Potency [10] | outcome [18] | outcome [11] | outcome [12] | Potency [13] | Potency [14] | Potency [15]
active: Potency [1] 545 nM | Potency [2] 96.9 nM | Potency [3] 217 nM | Potency [4] 969 nM | Potency [5] 5450 nM | Potency [16] 2.73 µM

CN/C(=N\[N+](=O)[O-])NCc1cnc(Cl)s1
inactive: Potency [1] | Potency [2] | Potency [3] | Potency [4] | Potency [5] | outcome [6] | Potency [7] | Potency [8] | outcome [17] | outcome [9] | Potency [10] | outcome [18] | outcome [11] | outcome [12] | Potency [13] | Potency [14] | Potency [15]

Nc1cc(Cl)ccc1Cl
inactive: Potency [1] | Potency [2] | Potency [3] | Potency [4] | Potency [5] | outcome [6] | Potency [8] | outcome [17] | outcome [9] | Potency [10] | outcome [18] | outcome [11] | outcome [12] | Potency [13] | Potency [14] | Potency [15] | Potency [19] | Potency [20]

OCC(Br)CBr (stereo unspecified)
inactive: Potency [1] | Potency [2] | Potency [3] | Potency [4] | Potency [5] | outcome [6] | Potency [7] | Potency [8] | outcome [17] | Potency [10] | outcome [18] | outcome [11] | outcome [12] | Potency [13] | Potency [15] | Potency [19]

COc1ccc2c(c1OC)C(=O)O[C@@H]2[C@H]1c2cc3c(cc2CCN1C)OCO3
inactive: Potency [1] | Potency [2] | Potency [3] | Potency [4] | Potency [5] | outcome [6] | Potency [7] | Potency [8] | outcome [17] | outcome [9] | Potency [10] | outcome [18] | outcome [11] | outcome [12] | Potency [13] | Potency [14] | Potency [15]

CC(C)c1c(CN(C)C(C)Cc2ccccc2)n(C)n(-c2ccccc2)c1=O (stereo unspecified)
inactive: Potency [1] | Potency [2] | Potency [3] | Potency [4] | Potency [5] | Potency [16] | fluorescence, relative to Rose Bengal [6] 0.213% [at 18.6 µM] | fluorescence, % of fluorescein control [7] -0.0089% [at 18.6 µM] | fluorescence, % of triamterene [8] -0.225% [at 18.6 µM] | fluorescence, % of fluorescent control [17] -0.993% [at 18.6 µM] | fluorescence, % of fluorescein [9] -0.0005% [at 18.6 µM] | fluorescence, % of fluorescent control [10] 0.024% [at 18.6 µM] | activity change [18] -0.0364% [at 18.6 µM] | fluorescence, % of fluorescent control [11] 0.362% [at 18.6 µM] | fluorescence, % of Rose Bengal [12] -0.353% [at 18.6 µM] | fluorescence, % of fluorescent control [13] -0.0993% [at 18.6 µM] | fluorescence, % of fluorescein control [14] -0.009% [at 18.6 µM] | fluorescence, % of fluorescent control [15] 0.105% [at 18.6 µM] | Potency [19] | Potency [20]

C[N+]1(C)[C@@H]2CC[C@H]1CC(OC(=O)C(CO)c1ccccc1)C2 (stereo partly specified)
inactive: Potency [1] | Potency [2] | Potency [3] | Potency [4] | Potency [5] | Potency [16] | outcome [6] | Potency [8] | outcome [9] | Potency [10] | outcome [18] | outcome [11] | outcome [12] | Potency [13] | Potency [15] | Potency [19] | Potency [20]

CCCCCON=O
inactive: Potency [1] | Potency [2] | Potency [3] | Potency [4] | Potency [5] | Potency [16] | outcome [6] | Potency [8] | outcome [17] | outcome [9] | Potency [10] | outcome [11] | outcome [12] | Potency [13] | Potency [14] | Potency [15]

CCN(CC)Cc1nccn1-c1ccc([N+](=O)[O-])cc1C(=O)c1ccccc1Cl
inactive: Potency [1] | Potency [2] | Potency [3] | Potency [4] | Potency [5] | Potency [16] | outcome [6] | Potency [7] | Potency [8] | outcome [17] | outcome [9] | Potency [10] | outcome [11] | outcome [12] | Potency [13] | Potency [14] | Potency [15] | Potency [19] | Potency [20]
